The results in this text go back to PubChem BioAssay AID652126 (The Scripps Research Institute Molecular Screening Center, 2013).

SMILES strings stand for the structures. Screen size: about 370,000 compounds; about 3,700 (1%) were called active.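 Rule for the calls: active = activation above the mean over all tested compounds plus 3 SD (cut at about 0.9% in these data); inactive = the rest.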 The sample as a whole holds a higher share of actives than the screen did.

For this assay, the system named is Nuclear hormone receptor DAF-12 (Strongyloides stercoralis). The assay can be described thus: ssDAF-12 driven luciferase reporter activation – cell-based, luminescence, HEK293, GRIP1 co-expression, lit1-tk-luc, primary screen (AID 652126).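 Note: 0% = DMSO-only wells and 100% = 3 µM delta7-dafachronic acid wells.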 Particulars: HEK293 ssDAF-12/GRIP1 lit1-tk-luc reporter, at 6.8 µM, active compounds read high.
With `COc1ccc2c(c1)NP(=S)(c1ccccc1)N2` (stereo not given), the activation is 1.75% (active). As for `Clc1ccc2nc3c(c(-c4ccccc4)c2c1)CNCC3`, the figure is -0.92% (inactive); as for `COP(=O)(Sc1ccccc1)C(Cc1ccccc1)NC(=O)OCc1ccccc1` (stereo not given), -1.15% (inactive); as for `CN(C)S(=O)(=O)c1cc(C(=O)N2CCC(C(=O)O)(c3ccccc3)CC2)ccc1Cl`, -1.1% (inactive).

In the case of `c1cncc(CNCCc2c[nH]c3ccccc23)c1`, the activation is -0.72% (inactive). The value for `N#CC1=C(N)Oc2c(c(=O)oc3ccccc23)C1c1ccccc1OC(=O)c1cccs1` (stereo not given) was 1.09% (active); that for `Cc1ccccc1CCC[C@@H](CC1CCCCC1)CN(C)C(=O)Oc1ccccc1` was -1.05% (inactive).

Consider `CN(C)c1nc(N(C)C)nc(N(C#N)CCCl)n1`, for which the activation is -1.19% (inactive). As for `CCOP(=S)(OCC)C(O)CCCCCn1c(=O)c(F)cn(C2CCCO2)c1=O` (stereo not given), the figure is 1.73% (active); as for `C[C@]12CCC3C(CC[C@H]4[C@H](O)[C@H](O)CC[C@]34C)C1CC[C@@H]2O` (stereo not given in full), -0.82% (inactive); as for `COc1ccc(CNCCc2ccc3c(c2)OCO3)c(OC)c1OC`, -0.57% (inactive). With `Cc1cc(C)c2c(c1)NP(=S)(c1ccccc1)N2` (stereo not given), the activation is -0.09% (inactive). In the case of `COc1ccc(CNCCc2c[nH]c3ccccc23)cc1OC`, the activation was 1.6% (active).

Turning to `COc1c(O)ccc2c1-c1c3c(cc4c1C(C2)N(C)CC4)OCO3` (stereo not given), the activation was -0.77% (inactive). As for `COc1ccc(C2C=C(C)Oc3c2c(=O)oc2ccccc32)cc1OC` (stereo not given), the figure is -0.69% (inactive). In the case of `CCNc1nc2[nH]c(=O)c3c(c2s1)OC(N)=C(C#N)C3c1cccs1` (stereo not given), the activation was -0.98% (inactive).

`CO[C@H]([C@H](C)/C=C/N(C)C=O)[C@@H](C)C(=O)CC[C@H](C)[C@H](O)[C@H](C)[C@H]1OC(=O)/C=C/C(C)=C/[C@H](O)[C@H](OC)C[C@@H]2C=CC[C@@H](C[C@H](OC)[C@@]3(CO3)[C@@H](OC)C[C@@H](OC)[C@@H]1C)O2`: the activation was -0.84% (inactive). The value for `O=C(CSC1c2ccccc2-c2ccccc21)N/N=C/c1ccccc1` was -0.76% (inactive); that for `O=c1c2ccccc2nc(/C=C/c2ccc(F)cc2)n1-c1ccccc1O` was -0.65% (inactive); that for `Cc1ccc(OC(=O)N(C)C[C@@H]2OCc3cnnn3CCCC(=O)N([C@H](C)CO)C[C@@H]2C)cc1` was -0.97% (inactive).
